Bioassay records as filed in PubChem.
Nrf2 block – inhibitors of Nrf2 signaling; A549 ARE-Fluc reporter, luciferase luminescence, 18-24 h; Potency, µM (doses to about 46 µM), for inactives: at the top dose activity change, negative = inhibition, usual class: inhibitors; hit rate 2.1% among 360,000; AID 504444; also: % is scaled to controls: 0 for no effect and ±100 for the full control effect; nearly all actives have a fitted effect of over 60% in size
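A549 ARE_Fluc cells (5000/well, 5% FBS OPTI-MEM) pre-incubated 2 h, then treated with compounds 18-24 h at 37C/5% CO2 in concentration-response. CellTiter-Fluor viability read first; BugLite luciferase luminescence after 15 min at room temperature gives Nrf2 activity.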
Rango release inh – inhibition of RanGTP-driven Rango-importin beta dissociation. Biochemical FRET Rango-importin beta, RanGTP-induced dissociation. Potency, µM (highest dose often 46.1 µM), for inactives: top-dose activity change, negative = inhibition. hit rate 0.071% among 340,000; calls by dose curve; also: % of control where 0% means no effect; nearly all actives have a fitted effect of over 45% in size
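Recombinant Rango FRET biosensor (EYFP–snurportin 1 IBB–cerulean CFP10) at 0.1 uM premixed with 0.25 uM importin beta in PBS, 1 mM DTT, 0.02% Tween-20, 0.1% BSA. Compound added 5 min; RanGTP-RCC1 (0.6 uM Ran, 2 mM GTP, 0.2 uM RCC1) then triggers release, read at 45 min.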
Nrf2 ARE act – activators of Nrf2 (ARE) signaling | AREc32 ARE-luciferase reporter (MCF7-derived line), luminescence, 24 h | hit rate 0.31% among 410,000 | Potency, µM (series often up to 46.1 µM), inactives show at the top dose activation, hits mostly activators; also: % of control where 0% means no effect; nearly all actives have a fitted effect of over 65% in size
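For detection, Steady-Glo was added and plates sat 30 min at RT; before that, AREc32_Fluc cells grown overnight in OPTI-MEM/5% FBS had been treated with 23 nL compound for 24 hr at 37 deg C.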
Rango-impB inh – Rango-importin beta binding inhibition. Q14974. Potency, µM (series often up to 92.2 µM), without a hit: top-dose inhibition of complex formation. hit rate 0.031% among 340,000. Rango CFP/YFP FRET sensor + importin beta, 45 min; calls by dose curve;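 also: 0% = DMSO wells and 100% = buffer wells lacking importin beta; nearly all actives have a fitted effect of over 15% in size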
Target sequence (Q14974 whole entry, looked up): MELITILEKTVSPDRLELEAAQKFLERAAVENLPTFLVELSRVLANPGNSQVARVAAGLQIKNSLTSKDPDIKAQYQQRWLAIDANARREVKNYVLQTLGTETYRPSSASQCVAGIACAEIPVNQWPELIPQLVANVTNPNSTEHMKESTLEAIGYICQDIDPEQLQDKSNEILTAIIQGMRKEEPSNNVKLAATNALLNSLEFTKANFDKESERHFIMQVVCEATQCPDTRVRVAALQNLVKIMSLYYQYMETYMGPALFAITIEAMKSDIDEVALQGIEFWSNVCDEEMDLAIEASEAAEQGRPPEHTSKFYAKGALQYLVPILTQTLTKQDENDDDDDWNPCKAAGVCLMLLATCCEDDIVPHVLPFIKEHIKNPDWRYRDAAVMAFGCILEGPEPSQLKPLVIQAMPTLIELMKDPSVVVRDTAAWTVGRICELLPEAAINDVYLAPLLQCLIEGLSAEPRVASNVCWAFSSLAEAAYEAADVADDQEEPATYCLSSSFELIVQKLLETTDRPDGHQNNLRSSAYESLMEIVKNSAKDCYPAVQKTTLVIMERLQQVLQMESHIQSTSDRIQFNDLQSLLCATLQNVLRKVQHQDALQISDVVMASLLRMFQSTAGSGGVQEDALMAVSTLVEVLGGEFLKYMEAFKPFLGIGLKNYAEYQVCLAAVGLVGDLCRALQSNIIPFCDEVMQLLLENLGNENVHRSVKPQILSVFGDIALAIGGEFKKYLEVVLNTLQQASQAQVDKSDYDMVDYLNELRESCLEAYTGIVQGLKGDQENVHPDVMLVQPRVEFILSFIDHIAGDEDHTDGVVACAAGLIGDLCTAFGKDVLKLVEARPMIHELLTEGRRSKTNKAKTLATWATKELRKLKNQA
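Inhibition scored from the CFP 486 nm/YFP 530 nm FRET ratio 45 min after adding 0.125 microM importin beta to 50 nM Rango biosensor preincubated 5 min with compound (room temperature, PBS with DTT, Tween-20, BSA). No-importin wells as positive control.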
A549 viability – A549 cytotoxicity, counter-screen for Nrf2 inhibitors. A549 ARE-Fluc cells, CellTiter-Fluor viability, 18-24 h. Potency, µM (titrated, usually from 46 µM), without a hit: top-dose activity change, negative = cytotoxicity, actives largely listed as inhibitors. hit rate 0.16% among 390,000. AID 504648; also: % is scaled to controls: 0 for no effect and ±100 for the full control effect
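A549 ARE_Fluc cells in 5% FBS OPTI-MEM were exposed to compounds in concentration-response for 18-24 h at 37 deg C. Viability was read by CellTiter-Fluor fluorescence (Ex 405/Em 525) after 30 min, before the luciferase read.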
* hit, by the source's call; ? = inconclusive; . = no result given; [ ] = dose if it differs, or a comment. Hits are enriched below; roughly 2.3% of the tested compounds scored in any of these assays. Unless noted, calls follow the shape of the dose curve; as a rule, active = well fitted curve in the direction sought with a large enough effect; inconclusive = small, poorly fitted or top-dose-only effect, or another doubt; inactive = no such curve, though single readings can be large; an effect the other way counts as inactive or inconclusive. Potency is read from the fitted curve at half-maximal effect.

SMILES	Nrf2 block	Rango release inh	Nrf2 ARE act	Rango-impB inh	A549 viability
O=C(CSc1nc2ccccc2c(=O)n1Cc1ccco1)c1ccccc1	18µM*	-12%	5%	0%	14%[1.84 µM]
O=C(CCN1C(=O)c2ccccc2C1=O)NCc1ccc(Cl)cc1	4%	-6%	-1%	0%	3%
C(=N\Nc1ccc2nncn2n1)/c1ccco1	3%	11%	10µM*	2%	-8%
COc1ccc(Cn2ncc3c4sc(C)cc4n(C)c3c2=O)cc1F	3%	.	.	.	-2%
N#C/C(=C\c1ccco1)Sc1nc2ccccc2s1	23%	13%	11µM*	2%	-3%
Clc1cnc(N/N=C/c2cccs2)c(Cl)c1	?	-1%	?	-2%	-23%
O=C(Nc1ccc(Br)cc1F)C1CCN(c2nc3ccccc3[nH]2)CC1	.	.	5%	.	0%
O=C(CCc1ccccn1)NC1CCCc2c1cnn2-c1ccc(F)cc1F (centres undefined)	-3%	12%	0%	-1%	-13%
CCOc1ccc(CCN2C(=S)N([C@@H](Cc3ccc(O)cc3)CN3CCCC3CN3C(=S)NC[C@@H]3Cc3ccc(O)cc3)C[C@@H]2CC(C)C)cc1 (some centres undefined)	16µM*	16%	-1%	0%	-11%
Cc1cccc(-c2nc3cc([N+](=O)[O-])ccc3o2)c1	?	5%	10µM*	3%	-11%
CN1CCN(c2ccc(NC(=O)c3ccc(Oc4ccccc4)cc3)cc2)CC1	6%	3%	9%	2%	-1%
CC1=C(C(=O)N2CCOCC2)CC(CC(=O)NC2CCCCC2)C(=O)N1Cc1ccccc1 (centres undefined)	.	.	0%	.	.
CCN(c1ccccc1)S(=O)(=O)c1ccc(C(=O)Oc2ccc(C(C)=O)cc2)cc1	8%	11%	-1%	0%	-9%
c1coc(C2=NC(c3ccco3)C(c3ccco3)N2)c1 (centres undefined)	?	-15%	?	-2%	0%
CCOC(=O)C1=C(CN2CCN(c3ccccc3F)CC2)NC(=O)NC1c1ccc(Cl)cc1 (centres undefined)	21µM*	.	-1%	.	-22%
Cc1cccc(Nc2nc(N)c([N+](=O)[O-])c(N3CCN(C)CC3)n2)c1	5%	-1%	7%	-2%	0%
Cc1ccc(NC(=O)c2cc(-c3cccs3)nc3ccccc23)c(C)c1	-8%	.	5%	.	-2%
COc1ccc(NC(=O)c2ccc(-c3ccccc3)cc2)cc1NS(=O)(=O)c1ccc(F)cc1	15µM*	1%	0%	1%	-5%
Cc1ccc(C(=O)Oc2coc(CSc3nnc(NC(=O)C4CC4)s3)cc2=O)cc1	21µM*	0%	-2%	4%	-4%
COC(=O)[C@@H]1Cc2c([nH]c3ccccc23)C(C)(C)N1C(=O)CCl	-14%	-5%	10µM*	-6%	-7%
Cc1ccc(N=C2NC(=O)/C(=C/C=C/c3ccco3)S2)cc1	28%	-24%	2.5µM*	-4%	?
CCc1ccc(-c2cc(C)no2)cc1S(=O)(=O)N1CCOc2ccc(C)cc21	13µM*	6%	3%	1%	2%
N#C/C(=C\c1cc(Cl)cc(Cl)c1O)C(=O)NC1CCCCC1	-9%	6.5µM*	3%	?	6%
c1ccc(CN2CCN(c3nc(-c4ccccc4)nc(-n4ccnc4)n3)CC2)cc1	15µM*	-8%	0%	0%	-30%
COCc1ccc(C(=O)NC2CCCc3c2cnn3-c2ccc(C)c(C)c2)o1 (centres undefined)	15µM*	?	-1%	0%	-6%
O=C(NCc1cccs1)C(=O)NCC(c1ccco1)N1CCN(c2ccc(F)cc2)CC1 (centres undefined)	15µM*	-7%	1%	2%	-19%
C/C(=N/NC(=O)c1cc(-c2cccc([N+](=O)[O-])c2)n[nH]1)c1cccc(O)c1	-41%	1%	1%	3%	0%
O=C(Nc1ccc(Cl)cc1)Nc1ccccn1	?	6%	10µM*	-2%	-4%
Cn1c(NC(=O)c2ccc(F)cc2)nc2ccccc21	?	-1%	?	-1%	-12%
